Assay results published in PubChem BioAssay AID1159580 (chemical genetic matrix, 2015).
Where “and” joins values, the source holds several entries; their conditions need not be identical. Equal values may be shown once. Out of some 5,500 compounds screened, about 2,000 (36%) were called active. About 18% were inconclusive and are not listed. Rule as the data show it: active = normalized growth mostly below about 0.91 (no sharp cut-off); inconclusive = no clear call, values can overlap the other calls; inactive = mostly above about 0.92. This is one part of the list.

Assay: chemical genetic growth profiling, strain panel (AID 1159580);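 also: tested at 20 µM; growth read once vehicle control cultures reached saturation at 30 °C; 1 = growth at the plate median or of vehicle wells; lower values mean less growth of the strain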
Settings: S. cerevisiae deletion strains, growth OD

Measured: normalized growth

NC(CO)C(=O)NNCc1ccc(O)c(O)c1O (configuration not stated)
active: locus YGR229C, strain SMI1, stronger effect = lower value 0.775 | locus YHR027C, strain rpn1, stronger effect = lower value 0.911
inactive: locus YAL013W, strain DEP1, stronger effect = lower value 0.941 | locus YAL021C, strain ccr4, stronger effect = lower value 0.96 | locus YAL026C, strain drs2, stronger effect = lower value 0.977 | locus YAL030W, strain snc1, stronger effect = lower value 0.986 | locus YAL040C, strain CLN3, stronger effect = lower value 0.967 | locus YBL061C, strain skt5, stronger effect = lower value 0.999 | locus YBR009C, strain hhf1, stronger effect = lower value 0.971 | locus YBR021W, strain FUR4, stronger effect = lower value 1.02 | locus YBR023C, strain chs3, stronger effect = lower value 0.984 | locus YBR171W, strain sec66, stronger effect = lower value 0.996 | locus YBR229C, strain ROT2, stronger effect = lower value 1.02 | locus YBR231C, strain swc5, stronger effect = lower value 1 | locus YBR279W, strain paf1, stronger effect = lower value 0.97 | locus YCL011C, strain gbp2, stronger effect = lower value 0.946 | locus YCL016C, strain dcc1, stronger effect = lower value 0.977 | locus YCL029C, strain bik1, stronger effect = lower value 0.997 | locus YCL069W, strain vba3, stronger effect = lower value 0.968 | locus YCR088W, strain abp1, stronger effect = lower value 1 | locus YDL005C, strain med2, stronger effect = lower value 1.01 | locus YDL035C, strain GPR1, stronger effect = lower value 1.02 | locus YDL040C, strain nat1, stronger effect = lower value 1.01 | locus YDL074C, strain BRE1, stronger effect = lower value 0.98 | locus YDL101C, strain DUN1, stronger effect = lower value 0.99 | locus YDL185W, strain tfp1, stronger effect = lower value 1 | locus YDL192W, strain arf1, stronger effect = lower value 0.998 | locus YDR001C, strain nth1, stronger effect = lower value 0.982 | locus YDR069C, strain doa4, stronger effect = lower value 0.966 | locus YDR101C, strain arx1, stronger effect = lower value 0.971 | locus YDR137W, strain rgp1, stronger effect = lower value 0.91 | locus YDR150W, strain NUM1, stronger effect = lower value 1.03 | locus YDR159W, strain sac3, stronger effect = lower value 1.02 | locus YDR162C, strain NBP2, stronger effect = lower value 1.02 | locus YDR195W, strain ref2 1.03 | locus YDR297W, strain sur2, stronger effect = lower value 0.994 | locus YDR318W, strain mcm21, stronger effect = lower value 1 | locus YDR334W, strain swr1, stronger effect = lower value 0.982 | locus YDR335W, strain msn5, stronger effect = lower value 0.995 | locus YDR363W, strain ESC2, stronger effect = lower value 0.968 | locus YDR388W, stronger effect = lower value 0.99 | locus YDR392W, strain spt3, stronger effect = lower value 1.03 | locus YDR502C, strain sam2, stronger effect = lower value 0.988 | locus YEL003W, strain gim4, stronger effect = lower value 0.981 | locus YEL037C, strain rad23, stronger effect = lower value 0.98 | locus YEL061C, strain CIN8 (second series), stronger effect = lower value 0.981 | locus YEL061C, strain CIN8, stronger effect = lower value 1.01 | locus YER002W, strain NOP16, stronger effect = lower value 1 | locus YER015W, strain faa2, stronger effect = lower value 0.947 | locus YER016W, strain bim1, stronger effect = lower value 0.994 | locus YER110C, stronger effect = lower value 0.984 | locus YER111C, strain swi4, stronger effect = lower value 0.966 | locus YER155C, strain BEM2 (second series), stronger effect = lower value 1.08 | locus YER155C, strain BEM2, stronger effect = lower value 1 | locus YER167W, strain BCK2, stronger effect = lower value 1.02 | locus YFR010W, strain ubp6, stronger effect = lower value 0.989 | locus YGL078C, strain dbp3, stronger effect = lower value 0.993 | locus YGL086W, strain mad1, stronger effect = lower value 0.993 | locus YGL167C, strain pmr1, stronger effect = lower value 0.996 | locus YGL173C, strain kem1, stronger effect = lower value 1.01 | locus YGL227W, strain vid30, stronger effect = lower value 1.01 | locus YGL240W, strain doc1, stronger effect = lower value 1.06 | locus YGL248W, strain PDE1, stronger effect = lower value 1.01 | locus YGL253W, strain hxk2, stronger effect = lower value 0.958 | locus YGR078C, strain PAC10, stronger effect = lower value 0.995 | locus YGR135W, strain pre9, stronger effect = lower value 0.994 | locus YGR252W, strain gcn5, stronger effect = lower value 0.986 | locus YHR013C, strain ard1, stronger effect = lower value 0.987 | locus YHR030C, strain SLT2, stronger effect = lower value 1.02 and 1.05 | locus YHR079C, strain IRE1 (second series), stronger effect = lower value 1 | locus YHR079C, strain IRE1, stronger effect = lower value 1.06 | locus YHR094C, strain hxt1, stronger effect = lower value 1.01 | locus YHR129C, strain ARP1, stronger effect = lower value 1.01 | locus YHR142W, strain chs7, stronger effect = lower value 0.964 | locus YHR200W, strain rpn10, stronger effect = lower value 0.986 | locus YIL066C, strain RNR3, stronger effect = lower value 1.03 | locus YIL073C, strain SPO22, stronger effect = lower value 0.985 | locus YIL125W, strain kgd1, stronger effect = lower value 0.995 | locus YIR030C, strain dcg1, stronger effect = lower value 0.984 | locus YJL092W, strain hpr5, stronger effect = lower value 0.996 | locus YJL095W, strain BCK1 (second series), stronger effect = lower value 1 | locus YJL095W, strain BCK1, stronger effect = lower value 1.01 and 1.05 | locus YJL115W, strain asf1, stronger effect = lower value 1 | locus YJL129C, strain trk1, stronger effect = lower value 1.06 | locus YJL134W, strain LCB3, stronger effect = lower value 1.01 | locus YJL154C, strain vps35, stronger effect = lower value 0.993 | locus YJL164C, strain tpk1, stronger effect = lower value 0.953 | locus YJL166W, strain qcr8, stronger effect = lower value 1.02 | locus YJL168C, strain set2, stronger effect = lower value 1 | locus YJL187C, strain SWE1 (second series), stronger effect = lower value 0.988 | locus YJL187C, strain SWE1, stronger effect = lower value 0.983 | locus YJR043C, strain POL32, stronger effect = lower value 1.02
